Source: PubChem BioAssay AID1066 (SRMLSC, 2008)
Screen size: about 190,000 compounds; about 790 (0.42%) were called active. Many of the other results were omitted from the sample, so actives are more common in it than they were. A number with no mark means an inactive call.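 Rule for the calls: active = inhibition above a set limit, the median over all tested compounds plus 3 SD (cut at about 9.5% in these data); inconclusive = no clear call, values can overlap the other calls; inactive = the rest.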

Test system: HMG-CoA reductase (Enterococcus faecalis, mvaE)
Assay: inhibitors of E. faecalis class II HMGR, primary screen, biochemical, Enterococcus faecalis (AID 1066);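 note: enzyme runs in reverse so mevalonate oxidation gives rising NADPH absorbance; 0% = complete reaction with DMSO and 100% = background rate lacking mevalonate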
Conditions: purified E. faecalis HMGR, NADPH absorbance 340 nm kinetic; at 10 µM; hits give high values

SMILES | inhibition
CCCCN(C(=O)/C=C/c1ccco1)c1c(N)n(CC(C)C)c(=O)[nH]c1=O | 1.3%
CCc1ccc(C(=O)OCC(=O)NCC(F)(F)F)cc1 | -8.47%
CC(=O)c1ccc(NC(=S)N(Cc2ccccc2)C(C)C2CC2)cc1 (configuration not stated) | -4.01%
C/C(=N/NC(=O)c1ccc(NC(=O)c2ccc(F)cc2)cc1)c1ccccc1 | -3.05%
N#C/C(=C1\CCCN1)c1nc(-c2ccccc2)cs1 | -5.6%
CN1CCN(C(CNS(=O)(=O)c2cccs2)c2cccnc2)CC1 (configuration not stated) | -4.32%
CCCOc1ccc(N2C(=O)CC(N(CCc3ccc(S(N)(=O)=O)cc3)C(C)=O)C2=O)cc1 (configuration not stated) | -5%
CC(=O)Nc1ccc(NC(=O)C(C)n2c3ccccc3c3nc(=O)cc(C)n32)cc1 (configuration not stated) | 3.72%
Fc1ccccc1CNC(=S)Nc1ccc(Cl)cc1 | -0.98%
Cc1cccc(OCC(=O)Nc2ccccc2F)c1 | -6.74%
O=Cc1ccc(Oc2cccc(C(F)(F)F)c2)nc1 | -2.83%
CCN=C1S/C(=C\c2cc(Br)ccc2OCC(=O)OCC)C(=O)N1CC | -2.47%
COC(=O)c1cc(NC(=O)c2nn(C)c(=O)c3ccccc23)cc(C(=O)OC)c1 | -0.04%
Cc1ccc2nc(Nc3ncc4c(n3)CC(C)(C)CC4=O)nc(C)c2c1 | -0.8%
CCOC(=O)Cc1csc(NC(=O)CSc2ccc(Br)cc2)n1 | 5.27%
CCOC(=O)c1[nH]cnc1C(=O)Nc1ccccc1C | -0.64%
C/[N+]([O-])=C\c1ccc([N+](=O)[O-])o1 | 11% (active)
N=C1C(c2nc3ccccc3[nH]2)=C(O)CN1NC(=O)c1c[nH]c2ccccc12 | 1.51%
O=C(CCn1c(=S)[nH]c2ccccc2c1=O)NCCCN1CCCC1=O | -5.44%
O=C(CSC1CC(=O)N(CCc2ccccc2)C1=O)Nc1ccc(Cl)cc1 (configuration not stated) | 0.85%
O=C(N/N=C/c1ccco1)c1ccc(C(=O)N/N=C/c2ccco2)o1 | 3.83%
CC1CCCCC1NC(=O)COC(=O)Cc1ccc(Br)cc1 (configuration not stated) | -8.55%
CCOC(=O)N1CCN(CC(=O)Nc2ccc(F)cc2)CC1 | -2.98%
COc1ccc(OC)c(-c2csc(NC(=O)C3=NNC(=O)CC3)n2)c1 | -3.44%
O=C(CCN1C(=O)c2ccccc2C1=O)NNC(=O)c1ccc(Cl)cc1Cl | -5.06%
Cc1ccc(NC(=O)CN2CCC(C(N)=O)CC2)cc1[N+](=O)[O-] | -7.59%
CCc1ccc(CN2C(=O)c3ccccc3C2C(=O)NCC2CCCO2)cc1 (configuration not stated) | -2.1%
